HT1080NT lethal = kills 2HG-producing HT-1080-NT fibrosarcoma cells; HT-1080-NT fibrosarcoma viability, CellTiter-Glo ATP luminescence, 48 h; Potency, µM (highest dose often 46.1 µM), without a hit: at the top dose activity, negative = less viability, actives largely listed as cytotoxic; 1.6% of 360,000 active;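 also: NT is the 2HG producing partner of a matched IDH1 knockdown line; 0% = DMSO-treated cells and -100% = media-only wells without cells; nearly all actives have a fitted effect of over 55% in size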
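Read-out is CellTiter-Glo luminescence after 10 minutes at room temperature, following 48 hours' compound treatment of HT-1080-NT cells (750 cells/well, RPMI, 5% FBS, 37 degrees C).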
ATXN2 expr inh = ATXN2 expression inhibition | 0.72% of 360,000 active | AID 1745845 | Potency, µM (highest dose often 57 µM), inactives show at the top dose activity change, negative = inhibition, actives largely listed as inhibitors | HEK-293 ATXN2-luciferase reporter, luminescence, 24 h; also: % is scaled to controls: 0 for no effect and ±100 for the full control effect; nearly all actives have a fitted effect of over 55% in size
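qHTS (up to 57 uM final) was run with 24 h compound exposure of reporter cells at 37 °C. Each well was multiplexed: SteadyGlo luminescence measured ATXN2-luciferase expression after a fluorogenic Gly-Phe-AFC viability readout (25 uM final).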
ATXN viability = reduces viability in counter-screen for ATXN expression inhibitors; S2 cells (HEK-293 line with an ATXN2-luciferase reporter) viability, CellTiter-Fluor protease fluorescence, 24 h; Potency, µM (top dose mostly 56.7 µM), most hits filed as cytotoxic; 0.49% of 400,000 active; AID 651635; also: nearly all actives have a fitted effect of over 40% in size
HT1080 IDH1KD tx = kills HT-1080 cells with IDH1 knockdown; HT-1080 IDH1 knockdown viability, ATP luminescence, 48 h; Potency, µM (titrated, usually from 46.1 µM), inactives show at the highest dose activity, negative = toxicity, most hits filed as cytotoxic; 2% of 360,000 active;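 also: 0% = DMSO wells and -100% = cell-free medium wells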
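Assay cells: HT-1080 with IDH1 knockdown, 750 per well, RPMI/5% FBS. Exposure: 48 h at 37 °C following 2 h pre-incubation. Read: CellTiter-Glo luminescence; fitted concentration-response, curve class assigned.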
TGFb inhibitor = blocks TGF-b signaling; AID 588855; HepG2 CAGA-GFP TGF-b/SMAD3 reporter, GFP fluorescence, 18 h; TGF-beta stimulated, 500 pg/mL final; Potency, µM (series often up to 46.1 µM), for inactives: at the highest dose activity, negative = inhibition, hits mostly inhibitors; 1.2% of 410,000 active; also: % is scaled to controls: 0 for no effect and ±100 for the full control effect; nearly all actives have a fitted effect of over 65% in size
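Inhibition was scored as loss of TGF-beta-induced (500 pg/mL final, 18 hours, 37 degrees C) GFP in HEPG2 cells carrying a CAGA-GFP reporter, in DMEM with 1% FBS. Well GFP was summed per cell; Activity was normalised to unstimulated and stimulated DMSO wells, then concentration-response fitting.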
HepG2 viability = counter-screen for TGF-b inhibitors: cytotoxicity in HepG2 cells; HepG2 CAGA-GFP viability, ATP luminescence, 18 h; Potency, µM (top dose mostly 46.1 µM), without a hit: at the top dose activity change, negative = cytotoxicity, hits mostly cytotoxic; 0.76% of 410,000 active; AID 588856
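HepG2 CAGA-GFP cells (1000/well, DMEM with 1% FBS) received compound, then TGF-beta at 500 pg/mL final, and were incubated 18 hours at 37 degrees C. Viability was read by CellTiter-Glo luminescence. Media-only wells were set as complete cell-killing and DMSO as no toxicity.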
* marks the source's active call; other numbers are inactive results. A selection: hits, their analogues and other compounds. The true share with any hit is near 3.8%. Calls follow the shape of the dose curve; as a rule, active = well fitted curve in the direction sought with a large enough effect; inconclusive = small, poorly fitted or top-dose-only effect, or another doubt; inactive = no such curve, though single readings can be large; an effect the other way counts as inactive or inconclusive. Potency is read from the fitted curve at half-maximal effect.

For Cc1ccc(/C=C/C(=O)N2CCN(S(=O)(=O)c3ccc(C)c(C)c3)CC2)o1 the results were HT1080NT lethal inconclusive, ATXN2 expr inh -18.8%, ATXN viability inactive, HT1080 IDH1KD tx inconclusive, TGFb inhibitor 10µM* and HepG2 viability -20.8%.
For C[C@H](CO)N1C[C@H](C)[C@H](CN(C)S(=O)(=O)c2cn(C)cn2)Oc2ccc(NC(=O)Nc3ccc(C(F)(F)F)cc3)cc2CC1=O the results were HT1080NT lethal 5.17µM*, ATXN2 expr inh -0.6%, ATXN viability inconclusive, HT1080 IDH1KD tx 23.1µM*, TGFb inhibitor inconclusive and HepG2 viability -0.1%.
O=C(NCc1ccccc1)C(=O)NCC(c1ccco1)S(=O)(=O)c1ccccc1 (configuration not stated) was read as TGFb inhibitor inconclusive and HepG2 viability -13.3%.
NC1C(N)C(N)C1N (configuration not stated) was read as HT1080NT lethal 9.2% and HT1080 IDH1KD tx 3.7%.
Screening CC[C@@H](C)[C@H](CN[C@H](CNC)C(C)C)NC[C@@H](C)c1ccc(CC(C)C)cc1 returned HT1080NT lethal inconclusive, ATXN2 expr inh 28.2µM*, HT1080 IDH1KD tx inconclusive, TGFb inhibitor inconclusive and HepG2 viability -110.9%.
Screening CC(NC(=O)c1cccnc1)c1nnc2n1CCN(Cc1ccc(F)cc1F)CC2 (configuration not stated) returned ATXN viability inactive.
`C1=Cc2ccccc2/C1=C/c1ccc2c(c1)OCO2` gave TGFb inhibitor 2.7% and HepG2 viability -33.5%.
CCCCCc1cc(=O)oc2c(C(CCN3CCCC(C)C3)c3cc(OC)c(OC)c(OC)c3)c(OC)cc(OC)c12 (configuration not stated) was read as HT1080NT lethal inconclusive, ATXN2 expr inh inconclusive, ATXN viability 31.6µM*, HT1080 IDH1KD tx inconclusive, TGFb inhibitor inconclusive and HepG2 viability 15.8µM*.
CCOC(=O)C1=C(C)NC(=O)CC1c1ccccc1 (configuration not stated) was read as HT1080NT lethal 11.2%, ATXN2 expr inh -6.9%, ATXN viability inactive, HT1080 IDH1KD tx 8.7%, TGFb inhibitor 19.6% and HepG2 viability -0.7%.
`Clc1ccccc1/C=N/NC1=Nc2cccc3cccc1c23` gave HT1080NT lethal inconclusive, ATXN2 expr inh -34.8%, ATXN viability 12.6µM*, HT1080 IDH1KD tx inconclusive, TGFb inhibitor 25.5% and HepG2 viability -51.2%.
COC(=O)Nc1nc(-c2ccccc2)c(C(=O)c2ccc(Cl)cc2)s1 was read as HT1080NT lethal inconclusive, ATXN2 expr inh -13.4%, ATXN viability inconclusive, HT1080 IDH1KD tx inconclusive, TGFb inhibitor inconclusive and HepG2 viability 7.0%.
`COc1cc(C(=O)NCCOc2cc(C)cc(C)c2)cc(OC)c1OC` gave HT1080NT lethal 11.6µM*, ATXN2 expr inh -1.8%, ATXN viability inactive, HT1080 IDH1KD tx 7.31µM*, TGFb inhibitor -18.2% and HepG2 viability -16.6%.
`CCOC(=O)N1C/C(=C\c2ccccc2)C(=O)/C(=C/c2ccccc2)C1` gave HT1080NT lethal inconclusive, ATXN viability inconclusive, HT1080 IDH1KD tx inconclusive, TGFb inhibitor 2µM* and HepG2 viability -44.7%.
Screening O=C(Cn1c(=O)oc2cc(S(=O)(=O)N3CCCCCC3)ccc21)Nc1cccc(C(F)(F)F)c1 returned TGFb inhibitor -3.0% and HepG2 viability -25.1%.
For O=C(O)c1cccc(N/N=C/c2cn(-c3ccccc3)nc2-c2cccs2)c1 the results were HT1080NT lethal -14.9%, ATXN2 expr inh 110.6%, ATXN viability inactive, HT1080 IDH1KD tx -9.0%, TGFb inhibitor 0.9% and HepG2 viability -19.2%.
For O=C(N/N=C/c1cc([N+](=O)[O-])ccc1Cl)c1cnccn1 the results were HT1080NT lethal 4.11µM*, ATXN2 expr inh -26.9%, ATXN viability inactive, HT1080 IDH1KD tx inconclusive, TGFb inhibitor -10.2% and HepG2 viability -1.7%.
